Screening data as filed in PubChem BioAssay.
Hits are enriched below; roughly 0.9% of the tested compounds scored in any of these assays.
gsp antagonist: antagonizes gsp, the McCune-Albright syndrome mutation. gsp-mutant cells, cAMP HTRF, 30 min. Potency, µM (doses to about 76.9 µM), usual class: inhibitors. hit rate 0.4% among 340,000; calls by dose curve; cell line not stated here;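 note: intracellular cAMP measured with PDE inhibitor Ro 20-1724 present during compound exposure; nearly all actives have a fitted effect of over 65% in size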
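HTRF cAMP measurement after 30 min RT detection following 30 min, 37C compound treatment alongside […] (added as 300 uM solution) in G418-selected cells seeded at 2000/well and grown 16–24 h.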
RXFP1 ag: RXFP1 (human) receptor agonism; Q9HBX9; HEK293T-RXFP1 cAMP TR-FRET, 30 min; response scale: percent of porcine relaxin response, buffer zero; Potency, µM (series often up to 57.5 µM), hits mostly activators; hit rate 0.3% among 370,000; AID 2676; active = well fitted activation curve with a large enough effect; inconclusive = small, poorly fitted or top-dose-only effect; note: nearly all actives have a fitted effect of over 60% in size
Target sequence (Q9HBX9 whole entry, looked up): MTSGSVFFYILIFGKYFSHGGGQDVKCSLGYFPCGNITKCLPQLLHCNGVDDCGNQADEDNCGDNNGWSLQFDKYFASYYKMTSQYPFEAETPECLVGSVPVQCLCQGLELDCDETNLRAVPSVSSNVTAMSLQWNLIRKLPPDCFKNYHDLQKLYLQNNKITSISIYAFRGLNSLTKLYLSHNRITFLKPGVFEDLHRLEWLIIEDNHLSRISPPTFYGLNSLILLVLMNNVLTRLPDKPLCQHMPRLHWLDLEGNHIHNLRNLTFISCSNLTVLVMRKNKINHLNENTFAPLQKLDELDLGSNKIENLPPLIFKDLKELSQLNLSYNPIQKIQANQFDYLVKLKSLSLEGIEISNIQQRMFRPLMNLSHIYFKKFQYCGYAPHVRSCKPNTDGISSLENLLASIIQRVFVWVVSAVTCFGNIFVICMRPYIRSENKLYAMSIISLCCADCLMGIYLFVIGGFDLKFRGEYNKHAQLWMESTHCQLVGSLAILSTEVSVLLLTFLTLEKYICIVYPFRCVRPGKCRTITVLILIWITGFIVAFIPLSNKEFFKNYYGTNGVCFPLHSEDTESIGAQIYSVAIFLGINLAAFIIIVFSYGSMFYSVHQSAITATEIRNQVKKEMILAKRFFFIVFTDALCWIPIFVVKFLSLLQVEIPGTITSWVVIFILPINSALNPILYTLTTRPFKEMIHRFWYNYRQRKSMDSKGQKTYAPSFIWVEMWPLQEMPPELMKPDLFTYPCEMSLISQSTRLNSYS
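cAMP rise read by TR-FRET after 30 min, 37C compound exposure (up to 58 uM) in RXFP1-transfected HEK293 cells with Ro 20174 present. EC50 from Hill-equation fits, with 29 nM porcine relaxin as 100% and buffer as basal.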
gsp ag: activates gsp, the McCune-Albright syndrome mutation | gsp mutant cells, cAMP HTRF, 30 min | Potency, µM (titrated, usually from 76.9 µM), usual class: activators | hit rate 0.13% among 340,000; active = well fitted activation curve with a large enough effect; inconclusive = small, poorly fitted or top-dose-only effect, or another doubt; inactive = no such curve, though single readings can be large or run the other way; cell line not stated here;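 note: phosphodiesterase inhibitor Ro 20-1724 added with compounds to block cAMP breakdown; nearly all actives have a fitted effect of over 60% in size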
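Cells stably selected in G418 were plated at 2000/well, grown 16-24 hr, then given compounds in DMSO with the PDE inhibitor […] (300 uM solution added) for 30 min at 37C; cAMP was read by HTRF.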
RXFP1 antag: antagonists of human relaxin receptor RXFP1; HEK293-RXFP1, relaxin-stimulated cAMP HTRF, 30 min; active compounds read low; hit rate 0.59% among 350,000; activity change, negative = inhibition, % at 57.5 µM;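 active = activity change of -60% or lower, but not beyond a set lower limit; inconclusive = change between -60% and -40%, or beyond the set limit; inactive = change above -40%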
Large screens that a line does not name were inactive; ! = not active in a repeat.

CC(=O)c1ccc(NC(=O)Cn2ncc3c4ccccc4n(Cc4ccccc4)c3c2=O)cc1	RXFP1 ag inconclusive (no result: gsp antagonist, gsp ag)
CCOC(=O)Cc1csc(NC(=O)COc2ccccc2)n1	gsp ag inconclusive
CCNC(=S)N1CCN(c2nc(-c3ccc(F)cc3)cs2)CC1	gsp antagonist 35µM
COc1ccc(C2C=C(c3ccc(Cl)cc3)Nc3nc(-c4ccc(Cl)cc4)nn32)cc1 (centres undefined)	none (no result: gsp antagonist, gsp ag)
CSc1cc(-c2ccc(Cl)cc2)n(Cc2ccccc2)c(=O)c1C#N	RXFP1 ag 22.4µM
O=C1CC(N2CCC(c3nc4ccccc4s3)CC2)C(=O)N1Cc1ccccc1 (centres undefined)	gsp antagonist 35µM
O=C(C1=C(O)C(=O)N(CCN2CCOCC2)C1c1ccc(Cl)cc1)c1cc2ccccc2o1 (centres undefined)	RXFP1 ag inconclusive, gsp ag inconclusive
CCc1ccccc1N(C(=O)c1snc(C(N)=O)c1N)C(C(=O)NCC1CCCO1)c1ccc(C)o1 (centres undefined)	RXFP1 antag -119.1
O=C(CN1C(=O)CCC1=O)Nc1nc(-c2ccc(Oc3ccccc3)cc2)cs1	RXFP1 antag -70
CC(C)(C)c1cc(=O)[nH]c(SCc2ccccc2Cl)n1	RXFP1 antag -74
COc1ccc(CCNC(=O)c2c([S-])n(-c3ccc(C)cc3)c3cccc[n+]23)cc1	none
COc1ccc(C(=O)/C=C/C(=O)N(CC(=O)NC2CCCCC2)Cc2ccccc2)c(O)c1	RXFP1 antag -64
CC1(c2ccccc2)CC(C)(C)N(C(=O)c2ccccc2Cl)c2ccccc21 (centres undefined)	none (no result: gsp antagonist, gsp ag, RXFP1 antag)
Cc1cc(C(=O)NNC(=O)/C=C/c2ccccc2Cl)c(C)o1	none
CN1CCN(c2ncc3c(n2)CCN(Cc2ccc(Br)s2)C3)CC1	none (no result: gsp antagonist, gsp ag)
N#C/C(=C\c1ccncc1)c1nc2ccccc2o1	none
CCOC(=O)c1[nH]c2ccccc2c1NC(=O)c1ccc(OC)c(OC)c1	none (no result: gsp antagonist, gsp ag)
N=C(N)SCc1cn(-c2ccccc2)nc1-c1ccc(Br)cc1	RXFP1 antag -79 (no result: gsp antagonist)
CN(C)Cc1nc2c(c(=O)[nH]1)C1(CCCCC1)Cc1ccccc1-2	RXFP1 antag -61.9
COc1ccc(/C=C2/C(=O)N(c3ccccc3)N=C2C)cc1	RXFP1 antag -60.6 (no result: RXFP1 ag)
Cc1ccc(NC(=O)Cn2c(=O)n(-c3ccc(CC(=O)NCC4CCCO4)cc3)c(=O)c3ccccc32)cc1 (centres undefined)	none (no result: gsp antagonist, gsp ag, RXFP1 antag)
CC(=O)Nc1ccc(NC(=O)COc2cccc3c2OC(C)(C)C3)cc1	none
COc1ccc(CCn2c(=N)c(C(=O)NCC3CCCO3)cc3c(=O)n4cccc(C)c4nc32)cc1 (centres undefined)	RXFP1 ag 18µM, gsp ag inconclusive
CC1CCc2onc(C(=O)N3CCN(c4cccc(Cl)c4)CC3)c2C1 (centres undefined)	none (no result: gsp antagonist, gsp ag)
CC1(C)OC(=O)C(=Cc2ccc(-c3ccc(S(N)(=O)=O)cc3)o2)C(=O)O1	gsp antagonist inconclusive, RXFP1 antag -105
COc1ccc(C[C@@H]2OC3(C=CC(=O)C=C3)O[C@H]2Cc2ccc(OC)cc2)cc1	RXFP1 antag -92.0 (no result: RXFP1 ag)
CCc1ccc(C(=O)Nc2cccc(-c3nc4cc(C(C)C)ccc4o3)c2)cc1	none (no result: gsp antagonist, gsp ag, RXFP1 antag)
CCCOC(=O)CSc1nnc2ccc3ccccc3n12	none (no result: gsp antagonist, gsp ag)
CCCCCCn1c(=O)c2c(ncn2C)n(C)c1=O	none (no result: gsp antagonist, RXFP1 ag, gsp ag)
O=C(Nc1ccsc1C(=O)O)c1cccc(Oc2ccccc2)c1	gsp antagonist inconclusive, RXFP1 antag -80
Cc1cccc(OCC(=O)N(Cc2ccco2)c2c(N)n(Cc3ccccc3)c(=O)[nH]c2=O)c1	gsp antagonist 50µM
CCc1ccc(C(C(=O)NC2CCCC2)N(CCOC)C(=O)CCC(=O)Nc2cc(C)on2)cc1 (centres undefined)	none
CCS(=O)(=O)c1nc(S(=O)(=O)c2ccc(C)cc2)c(N2CC(C)OC(C)C2)s1 (centres undefined)	RXFP1 ag 28µM, gsp ag inconclusive
O=C(NCc1ccccc1)c1nc(S(=O)(=O)Cc2ccccc2)ncc1Cl	RXFP1 antag -113!
CCCNC(=O)c1ccc(-n2c(-c3ccccc3)cc3c2CCC(C)C3)cc1 (centres undefined)	none (no result: gsp antagonist, gsp ag)
CC(C)CCNC(=O)c1ccc(Cn2c(=S)[nH]c3ccccc3c2=O)cc1	RXFP1 antag -73
Brc1ccc(OCc2ccccc2)c(CNCc2ccncc2)c1	gsp antagonist inconclusive, RXFP1 antag -89
COc1ccc(CNC(=O)c2cc3c(=O)n4cccc(C)c4nc3n(CC3CCCO3)c2=N)cc1 (centres undefined)	RXFP1 ag inconclusive, gsp ag 2.2µM
O=C(O)CCCCCN1C(=O)/C(=C/c2cn(-c3ccccc3)nc2-c2cccs2)SC1=S	gsp antagonist 35µM, gsp ag inconclusive (no result: RXFP1 ag)
Nc1c(N(Cc2ccco2)C(=O)COc2ccccc2)c(=O)[nH]c(=O)n1Cc1ccccc1	none
CCCCCCn1c2c(c(=N)c3c1CCC3)CCC2	gsp antagonist 35.5µM
Cc1ccc(-c2nc3ccc([N+](=O)[O-])cc3[nH]2)cc1	gsp antagonist inconclusive
O=C(N/N=C\c1ccncc1)c1ccccc1O	none
COc1ccc(-n2c(SCC(=O)Nc3cccc4ccccc34)nc(O)cc2=O)cc1	RXFP1 antag -65.6
CC(C)CN(C(=O)CSc1nncn1-c1ccccc1)c1c(N)n(CC(C)C)c(=O)[nH]c1=O	RXFP1 antag -60
CCc1ccc2n(-c3ccc(OC)cc3)c([S-])c(C(=O)Nc3cc(C)cc(C)c3)[n+]2c1	RXFP1 ag 5µM
CN1CCc2c(sc(NC(=O)CS(=O)(=O)c3ccccc3)c2C(N)=O)C1	gsp antagonist inconclusive, RXFP1 antag -63
CCOC(=O)c1ccc(Nc2nnc(C(C)(C)C)c(=O)[nH]2)cc1	gsp antagonist 40µM
CCc1ccc(NC(=O)CCC(=O)c2ccc(C)cc2)cc1	none
CNC(=O)C1CCC(Cn2c(=O)[nH]c3ccsc3c2=O)CC1 (centres undefined)	none (no result: gsp antagonist, gsp ag)
Cc1ccc(Cl)cc1-n1c(=O)c2sc3ccccc3c2n(CC(=O)NC2CCCC2)c1=O	none (no result: gsp antagonist, gsp ag, RXFP1 antag)
Cc1noc(NS(=O)(=O)c2ccc(NC(=O)c3ccc(N4C(=O)c5ccccc5C4=O)cc3)cc2)c1C	none
COc1ccc(C2c3ccc4ccccc4c3Oc3ncn(CCN(C)C)c(=N)c32)cc1 (centres undefined)	RXFP1 antag -108.2
NC(=O)c1nsc(C(=O)N(Cc2ccco2)C(C(=O)NCc2ccccc2)c2ccc(O)cc2)c1N (centres undefined)	gsp antagonist 11.2µM
CN=c1scc(-c2ccccc2F)n1/N=C/c1ccc[nH]1	gsp ag inconclusive
NS(=O)(=O)c1ccc(-c2ccc(/C=C3\C(=O)Nc4ccccc43)o2)cc1	none (no result: gsp antagonist, gsp ag, RXFP1 antag)
CC(C)Cn1c(N)c(C(=O)COC(=O)c2c(F)cccc2F)c(=O)n(C)c1=O	none
N=C1N=C(N)c2cc3ccccc3cc21	RXFP1 antag -80.4 (no result: gsp antagonist, RXFP1 ag, gsp ag)
COCCn1c(=N)c(C(=O)NCCc2ccc(OC)cc2)cc2c(=O)n3cccc(C)c3nc21	none
O=C(Nc1cc(F)ccc1F)N1CCN(c2ccnc3cc(Cl)ccc23)CC1	gsp antagonist inconclusive (no result: RXFP1 antag)
Cc1ccccc1N(C(=O)c1snc(C(N)=O)c1N)C(C(=O)NCc1ccccc1)c1ccc(O)cc1 (centres undefined)	none
COc1ccc(S(=O)(=O)NCCc2csc(-c3ccc(F)cc3)n2)cc1	none (no result: gsp antagonist, gsp ag)
